Assay outcomes as filed in PubChem BioAssay.
GPR151 ag = activators of human GPR151. Q8TDV0. PathHunter beta-arrestin GPR151 cells, luminescence. activation, % at 11.2 µM. 1% of 650,000 active. AID 1508602; in the data active = activation above about 4.9%
Target sequence (Q8TDV0 whole entry, looked up): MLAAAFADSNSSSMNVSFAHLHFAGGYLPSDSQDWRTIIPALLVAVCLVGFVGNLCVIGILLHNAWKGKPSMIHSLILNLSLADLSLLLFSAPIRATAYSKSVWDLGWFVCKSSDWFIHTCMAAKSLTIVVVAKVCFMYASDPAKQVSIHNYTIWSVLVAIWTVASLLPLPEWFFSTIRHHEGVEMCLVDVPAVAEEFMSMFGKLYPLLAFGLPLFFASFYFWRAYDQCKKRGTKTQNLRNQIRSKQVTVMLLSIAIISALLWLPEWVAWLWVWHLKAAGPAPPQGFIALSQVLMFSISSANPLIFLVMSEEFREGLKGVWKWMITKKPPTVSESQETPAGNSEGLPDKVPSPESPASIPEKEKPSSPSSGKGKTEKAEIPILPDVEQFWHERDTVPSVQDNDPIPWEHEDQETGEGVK
TEAD-YAP inh = TEAD-YAP interaction inhibition. HEK-TIYL cells, TEAD-Gal4/YAP UAS-luciferase luminescence. inhibition, % at 9.12 µM. 1.4% of 640,000 active; in the data active = inhibition above about 32%
MITF inh = human MITF inhibition, primary screen; inhibition, % at 2.6 µM; AID 1259374; AlphaScreen MITF homodimerization, bead proximity signal; O75030; 0.91% of 650,000 active; in the data active = inhibition above about 50%
FBW7 act = activators of human E3 ligase FBW7. Q969H0. AlphaScreen FBW7–phospho-cyclin E peptide binding, activator screen. normalized activity (activation), % at 26.1 µM. 0.13% of 650,000 active. AID 1259310; in the data active = normalized activity above about 1.9%;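 note: purified mutant Fbw7 with reduced substrate affinity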
GPR151 conf act = human GPR151 activation, confirmation screen; 6,700 tested, under 10 active; GPR151 PathHunter beta-arrestin cells, luminescence, 90 min; % of EA-reagent control over plate median; activation, % at 11.2 µM; shares compounds with GPR151 ag;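 active = mean percent activation across replicates above the confirmation screen cutoff of 4.91%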
GPR119 ag = activates human GPR119 in a GPR151 counter-screen | GPR119 PathHunter beta-arrestin cells, luminescence, 90 min; 0 = compound-well median, 100 = enzyme-acceptor control | shares compounds with GPR151 ag | 0.3% of 6,700 active | activation, % at 11.2 µM;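 active = mean percent activation in the counterscreen above 29.09%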;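 note: counterscreen on off-target GPR119 to flag nonselective hits from the GPR151 activator screen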
Of the large screens only hits and unclear results are named; the others gave an inactive call (follow-up assays come after a bar, where shown). In the library only some 3.5% were active in any assay of this set; here they are far more common.

C=C1c2ccc(C)cc2NC(=O)N1CC	none
CC(=O)Nc1ccc(NC(=O)COc2ccc(Br)cc2C)cc1	GPR151 ag 8.7 | GPR151 conf act inactive | GPR119 ag inactive
Nc1c2c(nc3c1CCC3)CCCC2	GPR151 ag 5.0 | GPR151 conf act inactive | GPR119 ag inactive
COc1ccc(C2/C(=C(\O)c3ccc(C)cc3)C(=O)C(=O)N2c2nncs2)cc1OC (stereo unspecified)	none
COc1ccc(/C(N)=N/OC(=O)c2cccc(I)c2)cc1OC	none
Cc1cc(CNC(=O)CN2CCC(C)CC2)cc(C)c1O	none
CCOC(=O)C(=CNc1cccc(-c2ccco2)c1)C(=O)OCC	none
COC(=O)c1ccc(OCCN2CCOCC2)cc1	none
O=C(N/N=C/c1cccc2ccccc12)c1ccccc1[N+](=O)[O-]	GPR151 ag 11 | GPR151 conf act inactive | GPR119 ag inactive
Cc1cc(C)nc(Sc2ccc(NC(=O)C(C)(C)C)cc2)n1	none
CCN(CC)C(=O)c1ccc(Sc2ccc(Br)cc2)c([N+](=O)[O-])c1	none
O=S1(=O)N=C(N(CCO)/N=C/c2cccc(O)c2O)c2ccccc21	GPR151 ag 5.9 | GPR151 conf act inactive | GPR119 ag inactive
Cc1cc(-c2nnc(CCC(=O)NCc3ccco3)o2)c(C)o1	none
O=C(O)CCCCCN1C(=O)/C(=C/c2ccc(O)cc2)SC1=S	none
O=S(=O)(c1ccc2ccccc2c1)N1CCN(Cc2ccccc2C(F)(F)F)CC1	none
CCc1ccc(-c2nc3cc(NC(=O)c4cccc(C)c4)ccc3o2)cc1	GPR151 ag 8.2 | GPR151 conf act inactive | GPR119 ag inactive
COc1cc(C2C(C#N)=C(N)Oc3n[nH]c(-c4cccc([N+](=O)[O-])c4)c32)cc(OC)c1O (stereo unspecified)	GPR151 ag 6.0 | GPR151 conf act inactive | GPR119 ag inactive
CCC1(c2ccc(F)cc2)NC(=O)N(Cc2ccccc2C#N)C1=O (stereo unspecified)	GPR151 ag 5.7 | GPR151 conf act inactive | GPR119 ag inactive
CC(NS(=O)(=O)c1ccc2c(c1)NC(=O)CC(=O)N2)c1ccccc1 (stereo unspecified)	GPR151 ag 8.3 | GPR151 conf act inactive | GPR119 ag inactive
COc1cc(/C=C2\SC(N)=NC2=O)ccc1OCc1ccccc1	none
CCOC(=O)C1=C(CSc2ccc(F)cc2)NC(=O)NC1c1cccs1 (stereo unspecified)	none
c1ccc2c(NC3CCCC3)nc(N3CCNCC3)nc2c1	none
COc1ccc2cc(CN(CCCO)C(=O)c3ccc(C)cc3)c(=O)[nH]c2c1	GPR151 ag 5.5 | GPR151 conf act inactive | GPR119 ag inactive
COc1ccc(S(=O)(=O)N2CCN(CCCc3ccccc3)CC2)cc1	none
COC(=O)C[n+]1csc2ccccc21	GPR151 ag 7.8 | GPR151 conf act inactive | GPR119 ag inactive
COc1cccc(Cn2ccn(Cc3ccccc3)c(=O)c2=O)c1	none
CC(=O)Oc1ccc(/C=N/NC(=O)C(C)SCc2ccccc2)cc1 (stereo unspecified)	none
O=C1CCC(CCC(=O)N2CCC(CO)(Cc3ccccc3C(F)(F)F)CC2)=NN1	none
CCOC(=O)C1CCN(C(=O)/C(=C/c2cccc([N+](=O)[O-])c2)c2ccccc2)CC1	GPR151 ag 8.7 | GPR151 conf act inactive | GPR119 ag inactive
c1ccc(Nc2nc(-c3ccc(N4CCOCC4)nc3)nc3c2ncn3-c2ccccc2)cc1	none
CCN(CC)CCNC(=O)/C(=C/c1ccc(OC)c(OC)c1)NC(=O)c1ccc(C)cc1	none
O=C(O)CCC(=O)NCc1cccnc1	GPR151 ag 7.5 | GPR151 conf act inactive | GPR119 ag inactive
COC(=O)C1=C(NC(=O)COc2ccc(Cl)cc2)CCS1	GPR151 ag 6.1 | GPR151 conf act inactive | GPR119 ag inactive
O=S(=O)(CCOc1ccccc1)N1CCN(c2ccccc2F)CC1	none
Cc1ccccc1Oc1nc2c(C)cccn2c(=O)c1/C=C(\C#N)C(=O)NC1CCCC1	none
O=S(=O)(c1ccc(N=Cc2c(O)ccc3ccccc23)cc1)N1CCOCC1	none
Cc1ccoc1C(=O)N1CCCC(CCC(=O)N2CCN(c3ccccn3)CC2)C1 (stereo unspecified)	none
CCS(=O)(=O)NCC(c1ccc(N(C)C)cc1)N1CCN(C)CC1 (stereo unspecified)	none
CCN(CC)c1ccc(CN2CCc3nnc(C(CC(C)C)NC(C)=O)n3CC2)cc1 (stereo unspecified)	none
COc1ccc(C2CC(=O)C=C(Nc3cc(C)ccc3O)C2)cc1 (stereo unspecified)	none
O=C(Nc1ccc(Oc2ccc(Cl)cc2)cc1)C1CCCN1C(=O)OCc1ccccc1 (stereo unspecified)	GPR151 ag 5.5 | GPR151 conf act inactive | GPR119 ag inactive
CC(=O)c1ccc(NC(=O)C2CC(=O)OC23CCCCC3)cc1 (stereo unspecified)	none
O=C(c1nc2sccn2c1CNCCCN1CCOCC1)N1CCCCCCC1	none
CCOC(=O)CSc1nc2cc(C(=O)NC3CCCCC3)ccc2c(=O)n1CCc1ccccc1	GPR151 ag 5.1 | GPR151 conf act inactive | GPR119 ag inactive
Cc1ccc2c(=O)c(-c3cc(Br)cc4c3OCOC4)coc2c1	none
COc1ccc(S(=O)(=O)N(C)C)c(Cl)c1Cl	GPR151 ag 16 | GPR151 conf act inactive | GPR119 ag inactive
C=CCN1C(=O)/C(=C\c2ccc(C(=O)O)cc2)S/C1=N/c1nnc(CC)s1	none
Cn1cccc1/C=C1\SC(=S)NC1=O	GPR151 ag 5.1 | GPR151 conf act inactive | GPR119 ag inactive
Cc1cc(OCCN(C)C)ccc1[N+](=O)[O-]	none
CC1=C(C(=O)Nc2ccccc2)C(c2ccco2)C(C#N)=C(SCC(=O)Nc2ccc(F)cc2)N1 (stereo unspecified)	GPR151 ag 5.9 | GPR151 conf act inactive | GPR119 ag inactive
COc1ccc(OC)c(-n2c(CN3CCC(C(N)=O)CC3)nc3ccccc3c2=O)c1	GPR151 ag 5.6 | GPR151 conf act inactive | GPR119 ag inactive
CCCn1nnnc1SCC(=O)Nc1cccc(NC(C)=O)c1	GPR151 ag 5.2 | GPR151 conf act inactive | GPR119 ag inactive
CCCCCOc1ccc(C(=O)Nc2c(C(N)=O)oc3ccccc23)cc1	GPR151 ag 4.9 | GPR151 conf act inactive | GPR119 ag inactive
Cc1cccc2sc(NC(=O)/C=C\C(=O)O)nc12	GPR151 ag 6.8 | GPR151 conf act inactive | GPR119 ag inactive
COc1ccccc1N1CCN(C2CCCN(C(=O)C3(C(N)=O)CC3)C2)CC1 (stereo unspecified)	GPR151 ag 5.6 | GPR151 conf act inactive | GPR119 ag inactive
